Assay outcomes from PubChem BioAssay.
Pf growth 96h = P. falciparum growth inhibition at 96 hours | Potency, µM (series often up to 28.7 µM), for inactives: at the highest dose activity change, negative = inhibition, actives largely listed as inhibitors | P. falciparum luciferase reporter growth, 96 h | 320,000 compounds, 6.9% hits | AID 504834; active = well fitted inhibition curve with a large enough effect; inconclusive = small, poorly fitted or top-dose-only effect, or another doubt; inactive = no such curve, though single readings can be large or run the other way; also: potency is read from the fitted curve at half-maximal effect; % is scaled to controls: 0 for no effect and ±100 for the full control effect
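Delayed-death screen, second-generation endpoint: infected erythrocytes, 2% hematocrit, 0.05% parasitemia final; 96 hours at 37 C, 5% CO2; luciferase detection reagent; luminescence decrease equals reduced growth.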
NS1 inh = blocks influenza NS1 protein function; Potency, µM (titrated, usually from 46.1 µM), for inactives: at the top dose activity, positive = more growth; 270,000 compounds, 0.4% hits; AID 2326; also: potency is read from the fitted curve at half-maximal effect; actives are rising curves; nearly all actives have a fitted effect of over 50% in size
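S. cerevisiae expressing influenza A NS1, grown in glucose, washed, then diluted 1:100 into pH 6.0 -URA galactose medium with 23 nl compound. Growth recovery read as OD600; NS1-free strain serves as control.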
Cycloheximide cs = counter-screen hit for Shiga toxin inhibitors, cycloheximide; 300,000 compounds, 12% hits; max response, %; cell reporter, cycloheximide protein synthesis inhibition counterscreen; in the data active = max response mostly above about 13%, no sharp cut-off; inactive = mostly below about 14%; also: read at 38.3 µM for the half of the compounds with a filed dose; 0% is about no effect
Shiga toxin inh = inhibitors of Shiga toxin in Vero cells; Vero cells, Shiga toxin protein synthesis inhibition reporter; inhibition, % at 38.7 µM; 290,000 compounds, 9.2% hits; AID 2315; in the data active = inhibition mostly above about 28%, no sharp cut-off; inactive = mostly below about 43%; also: 0% is about no effect
Pf growth 48h = P. falciparum growth inhibition at 48 hours (one generation) | 310,000 compounds, 5.9% hits | Potency, µM (titrated, usually from 28.7 µM), inactives show top-dose activity change, negative = inhibition, actives largely listed as inhibitors | P. falciparum luciferase growth in erythrocytes, 48 h | AID 504832; active = well fitted inhibition curve with a large enough effect; inconclusive = small, poorly fitted or top-dose-only effect, or another doubt; inactive = no such curve, though single readings can be large or run the other way; also: potency is read from the fitted curve at half-maximal effect; % is scaled to controls: 0 for no effect and ±100 for the full control effect
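Parasite viability was followed by luminescence of a genomically integrated firefly luciferase. Cultures held 0.1% parasitemia at 2% hematocrit (final), incubated under 5% CO2 at 37 C.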
SARS PLP yeast = SARS-CoV PLP inhibition in yeast; AID 485353; Potency, µM (doses to about 32.9 µM), without a hit: at the top dose activity, positive = growth rescue, hits mostly activators; 330,000 compounds, 0.19% hits; S. cerevisiae expressing SARS-CoV PLpro, growth rescue; also: potency is read from the fitted curve at half-maximal effect; 0% is about no effect; nearly all actives have a fitted effect of over 55% in size
* hit, by the source's call; ? = inconclusive; nt = not tested or not shown; + = active, no number; ! = not confirmed by another sample; [ ] = another dose, or the depositor's remark. Only some compounds are listed: those with a hit (about 21% of all), similar ones and a draw of the others. Unless noted, calls follow the shape of the full dose curve.

SMILES	Pf growth 96h	NS1 inh	Cycloheximide cs	Shiga toxin inh	Pf growth 48h	SARS PLP yeast
COC(=O)c1cnn2c(C(F)(F)F)cc(-c3ccccc3)nc12	?	1%	-2	9	?	15%
O=C(NNC(=O)c1cccc(O)c1)Nc1ccc([N+](=O)[O-])cc1	28%	9%	-1	33	1%	0%
Cc1nnc(SCC(=O)Nc2ccc3c(c2)OCO3)n(N)c1=O	0%	nt	9	27	4%	0%
C/C(=N\NC(N)=O)C1CC(Cc2ccccc2)C(=O)O1 (stereo not given)	-20%	2%	-2	-9	-3%	-8%
COc1cc(NC(=O)c2cccc(Cl)c2)ccc1NC(=O)c1cccs1	30%	3%	16*	98	15%	-1%
COC(=O)c1ccc(CSc2nc3c(cnn3-c3ccc(Cl)cc3)c(=O)[nH]2)o1	6.6µM*	2%	-1	23	1%	-4%
CC1CCN(c2ccc(NC(=O)c3cccnc3)cc2)CC1	8%	?	33*	55*	-5%	-3%
COc1ccc(-c2noc(C3CCCN(C(=O)c4cccc(F)c4)C3)n2)cc1 (stereo not given)	24%	-9%	-2	nt	-1%	-5%
CCOC(=O)/C(C#N)=N/Nc1ccc(S(=O)(=O)N2CCc3ccccc32)cc1	12µM*	10%	-4	-13	13µM*	-1%
CCN1CCN(C(c2ccccc2)c2nnnn2Cc2ccc3c(c2)OCO3)CC1 (stereo not given)	19%	-2%	-3	-7	22%	1%
CN(C)c1ccc(NC(=O)c2cccc(N3C(=O)CCC3=O)c2)cc1	73%	-1%	21*	37	44%	5%
O=C(COC(=O)c1ccco1)Nc1ccc2c(c1)OCCO2	-15%	-12%	56*	79*	0%	-3%
c1ccc2c(CN3CCSCC3)cccc2c1	?	-6%	4	nt	12%	7%
O=C(COc1ccc(Cl)cc1Br)N1CCN(c2ccccc2)CC1	3.7µM*	-4%	-3	-7	-2%	?
COc1cccc(C(=O)Nc2ccc3c(C)cc(=O)oc3c2)c1	34%	-1%	62*	115*	300%	5%
CC(=O)Nc1ccc(S(=O)(=O)NCC2(N3CCOCC3)CCCCC2)cc1	5%	nt	nt	nt	-17%	4%
COc1ccc(-n2c(Cc3cccn3C)nnc2SCC(=O)Nc2ccccc2C)cc1	6.6µM*	-2%	0	-9	nt	-2%
O=C(NCc1ccccc1)c1nc(S(=O)(=O)Cc2ccccc2)ncc1Cl	?	-11%	27*	48	15%	-13%
O=C(N/N=C/c1ccccn1)c1cc(-c2ccc(Cl)cc2)nc2ccccc12	9.3µM*	-15%	-2	-2	9.3µM*	-103%
O=C(NC1CCN(C(=O)C2CCCCC2)CC1)c1ccccc1	4%	3%	-3	-4	8%	0%
CC1CCN(CC(=O)Nc2ccc(Cl)cc2[N+](=O)[O-])CC1	-7%	nt	18*	16	6%	0%
Cc1ccc(C(=O)CSc2nc3ccccc3c(=O)[nH]2)cc1	15%	-5%	15*	5	nt	-3%
CSCCNC(=O)c1ccc(OC2CCN(CCc3ccccc3)CC2)cc1	?	1%	15*	27	?	0%
Cc1ccn(C(C)CC(=O)Nc2ccc(-c3ccno3)cc2)n1 (stereo not given)	10%	-13%	6	16	-50%	4%
CC(=O)n1c(COS(C)(=O)=O)nc2ccccc21	nt	1%	nt	nt	nt	nt
SMILES	Pf growth 96h	NS1 inh	Cycloheximide cs	Shiga toxin inh	Pf growth 48h	SARS PLP yeast
c1ccc2[nH]c(CN3CCN(c4ncnc5c4oc4ccccc45)CC3)nc2c1	24%	-67%	10	-8	?	5%
O=C(N/N=C/c1ccc(Sc2nc3ccccc3[nH]2)o1)c1ccncc1	-20%	-9%	-3	10	1%	6%
COc1ccc(CC(=O)c2ccc(OC3OC(CO)C(O)C(O)C3O)cc2O)cc1 (stereo not given)	?	5%	14*	84*	10%	0%
COc1cc2nc(NC(=O)c3ccc(F)cc3Cl)sc(=O)c2cc1OC	11%	2%	-2	2	-5%	0%
Cc1csc(NC(=O)CSc2ccc(-c3ccccc3)nn2)n1	-42%	nt	11	17	?	-3%
O=C(N/N=C/c1ccc(Sc2ccccn2)o1)c1cc2ccccc2cc1O	?	?	22*	24	?	-14%
Cc1ccc(C2(c3noc(CN(C)Cc4cccnc4)n3)CCCC2)cc1	-11%	-14%	-1	12	?	-4%
CC(C)c1ccccc1NC(=S)NN(Cc1ccccc1)c1ccccc1	12µM*	-8%	15	-24	?	-5%
C#CCOCCOCCOCCNc1nc(N2CCN(C(=O)[C@H](CCC(=O)O)n3cc(CN)nn3)CC2)nc(N2CCN(C(=O)[C@H](CCCN=C(N)N)n3cc(C(N)[C@@H](C)CC)nn3)CC2)n1 (stereo not given in full)	nt	nt	nt	nt	nt	4%
O=C(Nc1cccnc1)c1ccc(-c2cc(Cl)ccc2Cl)o1	12%	-5%	22*	49	?	-3%
Oc1ccccc1-c1cc(-c2ccc(F)cc2)n[nH]1	?	-42%	30*	nt	62%	-5%
O=C(NCc1ccccn1)Nc1ccccc1F	45%	2%	21*	49*	44%	-4%
O=C(COc1ccc(Cl)cc1)N1CCN(c2ncccn2)CC1	-28%	2%	16	29	0%	10%
CCN(CC)c1ccc2cc(S(=O)(=O)c3ccc(C)cc3)c(=O)oc2c1	?	-1%	-2	18	?	-6%
Cc1ccc(NC(=O)CSc2nc(N)c3cc4c(nc3n2)CCCC4)cc1	66%	3%	33*	+	33%	3%
CC(C)(C)C(=O)Nc1nnc(SCC(=O)Nc2nccs2)s1	4%	15%	-1	-3	?	-4%
Cc1cc(C)cc(C(=O)NCCC(=O)N2CCC3(CC2)NCCc2[nH]cnc23)c1	-20%	-2%	-2	-2	-4%	0%
c1ccc(SCc2nc3ccccc3s2)nc1	269%	7%	33*	81*	18%[0.00184 µM]	-2%
COc1ccc(OC)c(CN2CCCCCC2)c1	9%	-2%	-4	-10	163%	3%
O=[N+]([O-])c1ccccc1OCCN1CCOCC1	-6%	12%	5	11	49%	7%
COc1cccc(-c2nnc3sc(-c4ccc(Cl)cc4)nn23)c1	-10%	1%	-6	-22	6%	-1%
COc1ccc(NC(=S)NC(=O)c2ccc3c(c2)OCCO3)cc1	nt	nt	nt	nt	nt	0%
Oc1[nH]c2ccccc2c1C1=NCCCC1	?	-50%	-6	-10	3%	5%
